In PubChem BioAssay (NCI):
The panel holds about 83,000 compounds, 20% with a hit somewhere; the sample as a whole holds those more often.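 Testing used 96-well plates and a 48-hour single-concentration exposure. Example: -40 means 40% of the starting cells died.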 Unmarked numbers belong to inactive results. The source made the active and inactive calls. The calls were made as follows: active = growth percent below 10; inactive = the rest.

How the values were obtained:
Assay in all cases: NCI-60 one-dose screen, 48 h (100 = growth as untreated, 0 = no growth, -100 = all killed)
Details in all cases: 10 µM unless noted
SK-MEL-2 melanoma = tested on: SK-MEL-2 melanoma
EKVX NSCLC = tested on: EKVX NSCLC
SN12C renal = tested on: SN12C renal
ACHN renal = tested on: ACHN renal
CAKI-1 renal = tested on: CAKI-1 renal
A498 renal = tested on: A498 renal
CCRF-CEM leukemia = tested on: CCRF-CEM leukemia
MOLT-4 leukemia = tested on: MOLT-4 leukemia
TK-10 renal = tested on: TK-10 renal
UO-31 renal = tested on: UO-31 renal

Row | Compound | growth (SK-MEL-2 melanoma) | growth (EKVX NSCLC) | growth (SN12C renal) | growth (ACHN renal) | growth (CAKI-1 renal) | growth (A498 renal) | growth (CCRF-CEM leukemia) | growth (MOLT-4 leukemia) | growth (TK-10 renal) | growth (UO-31 renal)
1 | COc1ccc(OC)c(/C=C2\COc3ccc(O)c(O)c3C2=O)c1 | 76.6% | 57.9% | -4.71% (active) | 19.6% | 31.2% | 107% | -0.701% (active) | 4.32% (active) |  | 
2 | C=C(C)[C@@H]1CC[C@@]2(C(=O)O)CC[C@]3(C)C(CCC4[C@@]5(C)CCC(OS(=O)(=O)c6ccccc6)C(C)(C)C5CC[C@]43C)C12 (stereo not given in full) | 70.3% | 25.4% | 62.2% |  | -15.5% (active) | 84.2% | 62.4% | 51.7% | 59.8% | 
3 | COc1cc2cc(Oc3ccc(NC(=O)Nc4cc(C(F)(F)F)cc(C(F)(F)F)c4)cc3)c(C)nc2cc1OCCN1CCCCC1 | -35.6% (active) | -73.1% (active) | -92.6% (active) | -100% (active) | -76.7% (active) |  | -26.7% (active) | -44.4% (active) | -72.4% (active) | 
4 | O=[N+]([O-])c1ccc(-c2cc3c(Nc4ccc(Cl)c(C(F)(F)F)c4)ncnc3s2)cc1 | -4.98% (active) | 7.59% (active) | 2.43% (active) | 4.57% (active) |  | -13% (active) | 17.5% | 9.22% (active) | 9.44% (active) | 
5 | Nc1nc(I)c2ncn(C3OC(CO)C(O)C3O)c2n1 (stereo not given) | 159% | 96.6% | 100% | 111% | 9.47% (active) | 103% | 116% | 109% |  | 
6 | CO/C(=C1/NC(=O)C(Cc2ccc(O)c(Br)c2)N(C)C(=O)C(C)NC(=O)CCC/C=C(\C)CCC(C)OC1=O)c1ccccc1 (stereo not given) | -100% (active) | -25.3% (active) | 6.56% (active) | -34.7% (active) |  | -63.7% (active) | 0.832% (active) | -12.2% (active) | -83.2% (active) | 
7 | COc1cccc(-c2cnco2)c1OCc1c(C)c(COc2c(OC)cccc2-c2cnco2)c(C)c(COc2c(OC)cccc2-c2cnco2)c1C | 60.9% | 52.8% | 51.4% | 29.6% | 88.7% | -13.6% (active) | 94.5% | 91.2% | 28.1% | 
8 | Cc1nc(C)c(-c2nn3c(-c4cccc(F)c4)nnc3s2)s1 | 102% |  | 97.6% | 117% | 103% | 67.5% | 90.4% | 87% | 77.6% | 83.9%
9 | Cn1cc(Nc2nccc(-c3ccc(N4CCCC4)c(C#N)c3)n2)cn1 | 3.95% (active) | 57% | 44.9% | 26.7% | 16.7% | 48% | 34% | 17.2% | 40.7% | 
10 | O=[N+]([O-])c1ccc(-c2cc3c(Nc4ccc(OCc5cccc(Cl)c5)c(Cl)c4)ncnc3s2)cc1 | 79.4% | 68.4% | 85.1% | 63.3% |  | 72.3% | 52.2% | 47.5% | 70.1% | 
11 | CN(C)CCCCNc1ccc(NCCCCN(C)C)c2c1C(=O)c1c(O)ccc(O)c1C2=O | 98.2% | -76.2% (active) | 64.2% | -89.2% (active) | -91.7% (active) | 92.4% | -28.5% (active) | -34.6% (active) | -93.6% (active) | 
12 | COc1ccc(/C(C)=N/NS(=O)(=O)c2ccc(C)cc2)cc1OC | 122% |  | 109% | 103% | 90.4% | 87.2% | 102% | 98.2% | 104% | 103%
13 | Cc1[nH]c(-c2nc3ccccc3[nH]2)c(C)c1C(=O)N1CCc2sccc2C1 | 107% | 91.9% | 89.2% |  | 85.1% |  | 88.7% | 93.3% | 106% | 
14 | Nc1nc(N)c(-c2ccc(Cl)cc2)c(/C=C/c2ccc([N+](=O)[O-])cc2)n1 | 88.7% |  | 93.6% | 90.8% | 86.3% | -3.32% (active) | 34.8% | 27.6% | 109% | 41.7%
15 | C[C@H]1[C@H](C)CC[C@]2(C(=O)N3CCN(C)CC3)CC[C@]3(C)C(=CC[C@@H]4[C@@]5(C)C/C(=C/c6cccnc6)C(=O)C(C)(C)[C@@H]5CC[C@]43C)[C@H]12 |  | -81.5% (active) | -95.3% (active) | -94.4% (active) | -42.5% (active) | -83.2% (active) | -51.7% (active) | -51.9% (active) | -97.4% (active) | -92.5% (active)
16 | O=C(Nc1ccc(N2CCCCC2)c(Cl)c1)c1ccc(Br)o1 | 91.9% |  | 80.6% | 64.3% |  | 102% | 74.9% | 75.4% | 102% | 51.5%
17 | O=c1ccn(C2OC(F)(CO)C(O)C2F)c(=O)[nH]1 (stereo not given) |  | 91.2% | 102% | 98.9% | 94.3% | 68.5% | 103% | 99.8% | 90.3% | 97.1%
18 | COC(=O)CCCNC(=O)C(=O)c1c(O)c(O)c(C(C)C)c2cc(C)c(-c3c(C)cc4c(C(C)C)c(O)c(O)c(C(=O)C(=O)NCCCC(=O)OC)c4c3O)c(O)c12 |  | 2.47% (active) | 16.6% | 3.45% (active) | 32.7% | -7.28% (active) | 16.1% | 8.94% (active) | 7.48% (active) | -5.61% (active)
19 | COc1ccc(OC)c(Nc2nc3nonc3nc2Nc2cccc(Br)c2)c1 | -17.4% (active) |  | 12.4% | -22.5% (active) | 0.162% (active) | -39.9% (active) | 12.4% | 3.8% (active) | 7.4% (active) | 3.39% (active)
20 | CCOc1cccnc1/C=N/NC(N)=S | 52.2% |  | 53.5% | 35.7% | 29% | 3.97% (active) | 17.4% | 7.07% (active) | 66% | 
21 | Nc1c(C(=O)c2ccc(Cl)s2)sc2nc3c(cc12)CCCC3 | 105% |  | 94.4% |  | 87% | 72% | 99.9% | 99.5% | 151% | 81.2%
22 | Nc1c(C(=O)Nc2ccccc2)sc2nc3c(cc12)CCCCCC3 | 9.7% (active) |  |  | 26.5% | 42% | -0.375% (active) | 6.81% (active) | 18.3% | 36.3% | 16.6%
23 | COC1=CC(c2ccc[nH]2)=N/C1=C\c1[nH]c(C)c(C(=O)OCCn2cc(CCC[C@@H]3Cc4cc(O)ccc4C4CC[C@]5(C)[C@@H](O)CC[C@H]5C43)nn2)c1C (stereo not given in full) | 122% |  |  | 66.5% | 46.4% | 49.6% | 36.8% | 62.1% | 96.9% | 44.7%
24 | CCNCCNc1cc(-c2ccc(C(F)(F)F)cc2)c(C#N)c2nc3cc(Cl)c(Cl)cc3n12 |  | -94.2% (active) | -70.9% (active) | -100% (active) | -91.5% (active) | -40.5% (active) | -48.4% (active) | -56.8% (active) | -94.7% (active) | -92.5% (active)
25 | NC(=S)N/N=C/C(=O)O | 85.3% |  | 90.4% | 91.2% | 88.5% | 80.3% | 24.3% | 44% | 111% | 38.8%
26 | N#Cc1c(Oc2ccc([N+](=O)[O-])cc2)nc2sc3cc(Cl)ccc3n2c1=N |  | 84% | 91% | 100% | 111% | 100% | 96.5% | 77.3% | 49.9% | 72.5%
27 | COc1ccc(NC(=O)C(=O)c2c[nH]c3ccc(F)cc23)cc1 | 106% |  | 98.9% |  | 93.1% | 65.8% | 97.8% | 90.8% | 132% | 96.4%
28 | CCCCNC(=O)NS(=O)(=O)c1ccc(N2N=C(c3ccc(C)cc3C)CC2c2ccc(N(C)C)cc2)cc1 (stereo not given) | 78% |  | 59.4% | 48.6% | 63% | 62.6% | 43.3% | 48.4% | 83% | 51.4%
29 | COc1cc2oc(-c3cccc(C(=O)Nc4ccc(C#N)cc4)c3)cc(=O)c2c(O)c1OC | 74.4% |  | 64.9% | 38.7% | 85.2% | 86.7% | 88.5% | 88.3% | 50.5% | 55.3%
30 | COc1ccc(-c2cc(-c3cc(OC)ccc3O)[nH]c(=O)c2C#N)cc1 |  | 96% | 66.3% | 81% | 77.6% | 37.5% | 46.3% | 32% | 76.1% | 44.1%
